# Where “and” joins values, the source holds several entries; their conditions need not be identical. Identical values can stand only once. Records with an inconclusive call do not appear. A structure can be active in one record and inactive in another. Calls of active or inactive are those of the source. How the source made its calls, unless noted: active means hit-call score of the fitted dose curve at least 0.9, where 1 is the maximum; inactive means score below 0.9.
# What was measured:
# [1] = molecular target: Nuclear respiratory factor 1 (Homo sapiens) (UniProt Q16656); experiment: ATG_NRF1_CIS: Attagene CIS-FACTORIAL HepG2 Assay for human Nuclear Respiratory Factor 1 (NRF1) Orphan Gene (AID 2282987); conditions: HepG2 NRF1 cis-element reporter, Attagene multiplex; actives raise or lower the signal
# How it was run: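 Using DMSO as baseline, gain- or loss-of-signal was fitted for reporter mRNA levels in HepG2 cells transiently transfected with cis-regulated reporter units. Samples were taken 24 h after dosing and read by RT-PCR with capillary electrophoresis.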
# [2] = molecular target: Myc proto-oncogene protein (Homo sapiens) (UniProt P01106); experiment: ATG_Myc_CIS: Attagene CIS-FACTORIAL HepG2 Assay for human Myelocytomatosis (Myc) Proto-Oncogene Transcription Factor (AID 2282990); conditions: HepG2, Attagene cis-reporter transcription factor activity; actives raise or lower the signal
# How it was run: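 After 24 h chemical treatment of HepG2 cells carrying multiplexed cis-regulated reporter constructs, reporter transcripts quantified by RT-PCR and capillary electrophoresis of fluorescent fragments. Gain or loss fitted against DMSO baseline.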
# [3] = ATG_NF_kB_CIS: Attagene CIS-FACTORIAL HepG2 Assay for human Nuclear Factor Kappa B (NF-kB) (AID 2282991); conditions: HepG2 Attagene cis-factorial NF-kB reporter mRNA; actives raise or lower the signal
# How it was run: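 Endpoint from a 52-component multiplexed HepG2 reporter panel: cis-regulated transcription units transiently transfected, 24 h dosing, reporter mRNA quantified by RT-PCR and capillary electrophoresis, scored as increase or decrease against DMSO.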
# [4] = ATG_NRF2_ARE_CIS: Attagene CIS-FACTORIAL HepG2 Assay for human Nuclear Factor Erythroid 2 Related Factor 2 (NFR2) response to Antioxidant Response Elements (ARE) (AID 2282992); conditions: HepG2 Attagene ARE/NRF2 reporter, transcription factor activity; actives raise or lower the signal;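 on AC50: reporter mRNA level measured by RT-PCR and capillary electrophoresis fluorescence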
# How it was run: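 Transient MRTU transfection of HepG2; 24 h compound exposure; TriZol RNA, RT with oligo(dT), PCR, 6-FAM primer extension, HpaI cut, CE. Bidirectional fit vs DMSO.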
# [5] = ATG_Oct_MLP_CIS: Attagene CIS-FACTORIAL HepG2 Assay for human Octamer-Binding Transcription Factor (Oct) (AID 2282993); conditions: HepG2 Attagene cis-factorial Oct reporter, mRNA; actives raise or lower the signal
# How it was run: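 Using HepG2 cells bearing transfected cis-reporter constructs, mRNA induction was read after 24 h by fluorescent RT-PCR and capillary electrophoresis, with DMSO defining baseline for gain- or loss-of-signal fits.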
# [6] = molecular target: Cellular tumor antigen p53 (Homo sapiens) (UniProt P04637); experiment: ATG_p53_CIS: Attagene CIS-FACTORIAL HepG2 Assay for human p53 Transcription Factor (AID 2282994); conditions: HepG2 p53 cis-element reporter, Attagene mRNA; actives raise or lower the signal
# How it was run: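 HepG2, transient MRTU transfection (cis promoter elements, endogenous TFs); 24 h dosing; RNA isolation, RT-PCR, 6-FAM primer extension, HpaI digest, CE fluorescence; bidirectional fit vs DMSO.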
# [7] = BSK_3C_TissueFactor: BioMAP Diversity Plus: 3C Assay for Tissue Factor Biomarker Activity (AID 2282997); conditions: BioMAP 3C HUVEC, tissue factor biomarker readout; actives raise or lower the signal
# How it was run: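 Dosing of human umbilical vein endothelial cells preceded a 24 h incubation. Tissue Factor was then read by ELISA, with increases and decreases both scored relative to DMSO controls.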
# [8] = BSK_3C_uPAR: BioMAP Diversity Plus: 3C Assay for Urokinase-type plasminogen activator receptor (uPAR) Biomarker Activity (AID 2282998); conditions: BioMAP 3C HUVEC, uPAR biomarker ELISA; actives raise or lower the signal
# How it was run: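 In this endothelial cell-based assay, human umbilical vein primary cells were treated with chemicals and harvested at 24 h. uPAR was quantified using ELISA, with gains or losses fitted relative to DMSO controls.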
# [9] = BSK_3C_VCAM1: BioMAP Diversity Plus: 3C Assay for Vascular cell adhesion molecule 1 (VCAM1) Biomarker Activity (AID 2282999); conditions: BioMAP 3C HUVEC, VCAM1 ELISA, cytokine-stimulated; actives raise or lower the signal
# How it was run: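 Endothelial cells from human umbilical vein are treated with test chemical. At 24 h, VCAM-1 is measured by ELISA, and responses in either direction are fitted relative to DMSO.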
# [10] = BSK_4H_Eotaxin3: BioMAP Diversity Plus: 4H Assay for Eotaxin 3 Biomarker Activity (AID 2283000); conditions: primary human endothelial cells (HUVEC); actives raise or lower the signal;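 on outcome: CCL26 protein level quantified by ELISA in parallel with SRB cytotoxicity check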
# How it was run: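 Human umbilical vein endothelial cells (BSK_4H system) dosed with test chemical; Eotaxin-3 (CCL26) measured by ELISA 24 h after dosing. Bidirectional curve fitting relative to DMSO negative control as baseline.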
# [11] = molecular target: human Peroxisome Proliferator-activated Receptor alpha (PPARa), PPARA (gene 5465) (UniProt Q07869); experiment: ATG_PPARa_TRANS: Attagene TRANS-FACTORIAL HepG2 Assay for human Peroxisome Proliferator-activated Receptor alpha (PPARa) (AID 2283001; active means hit-call score of the fitted dose curve at least 0.9, where 1 is the maximum;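 on AC50: potency for gain of reporter signal over DMSO so agonist or activator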)
# How it was run: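 Read-out is fluorescence of reporter cDNA fragments resolved by capillary electrophoresis after RT-PCR. Human HepG2 liver cells carried transfected PPARa-Gal4 chimera and GAL4-UAS reporter units, treated 24 h; activity scored as increase over DMSO.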
# [12] = molecular target: human Peroxisome Proliferator-activated Receptor delta (PPARd), PPARD (gene 5467) (UniProt Q03181); experiment: ATG_PPARd_TRANS: Attagene TRANS-FACTORIAL HepG2 Assay for human Peroxisome Proliferator-activated Receptor delta (PPARd) (AID 2283002; active means hit-call score of the fitted dose curve at least 0.9, where 1 is the maximum)
# How it was run: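 Read-out is induced reporter mRNA, quantified by RT-PCR with fluorescent labelling and capillary electrophoresis after 24 h dosing. Cells are HepG2 transiently carrying multiple GAL4-UAS reporter units driven by exogenous NR-GAL4 chimeras; DMSO serves as baseline.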
# [13] = read-out: Intercellular Adhesion Molecule 1 (ICAM1), ICAM1 (gene 3383); experiment: BSK_3C_ICAM1: BioMAP Diversity Plus: 3C Assay for Intercellular Adhesion Molecule 1 (ICAM1) Biomarker Activity (AID 2283003); conditions: primary human endothelial cells (HUVEC); actives raise or lower the signal
# How it was run: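 HUVEC primary cells stimulated under 3C conditions; ICAM1 measured by ELISA 24 h after compound dosing. Curves fitted bidirectionally against the DMSO baseline. Overt cytotoxicity checked by SRB staining of parallel cultures.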
# [14] = molecular target: human Retinoic Acid Receptor beta (RARb), RARB (gene 5915) (UniProt P10826); experiment: ATG_RARb_TRANS: Attagene TRANS-FACTORIAL HepG2 Assay for human Retinoic Acid Receptor beta (AID 2283004; active means hit-call score of the fitted dose curve at least 0.9, where 1 is the maximum)
# How it was run: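 Induction of reporter mRNA from a chimeric RARb-Gal4 construct was measured by RT-PCR, FAM labelling, HpaI digestion and capillary electrophoresis. Measurements followed 24 h compound treatment of transiently transfected human HepG2 liver cells, with DMSO as baseline.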
# [15] = molecular target: Retinoic acid receptor alpha (Homo sapiens) (UniProt P10276); experiment: ATG_RARa_TRANS: Attagene TRANS-FACTORIAL HepG2 Assay for human Retinoic Acid Receptor alpha (RARa) (AID 2283005; active means hit-call score of the fitted dose curve at least 0.9, where 1 is the maximum)
# How it was run: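 Reporter transcripts, measured by RT-PCR with fluorescent labeling and capillary electrophoresis after 24 h dosing, reflect activity of an exogenous human RARa–GAL4 fusion in transiently transfected HepG2. Fitted for increase relative to DMSO.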
# [16] = BSK_3C_Proliferation: Cell Proliferation Assessment in the BioMAP Diversity Plus: 3C Assay (AID 2283006); conditions: primary human endothelial cells (HUVEC);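 on AC50: potency may reflect either rise or fall in cell number versus DMSO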
# How it was run: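 Subconfluent HUVEC (3C system) cultured with chemical; relative cell number read at 48 h by sulforhodamine B total-protein staining (0.1% SRB after 10% TCA fixation, 560 nm). Bidirectional fit relative to DMSO.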
# [17] = molecular target: Peroxisome proliferator-activated receptor gamma (Homo sapiens) (UniProt P37231); experiment: ATG_PPARg_TRANS: Attagene TRANS-FACTORIAL HepG2 Assay for human Peroxisome Proliferator-activated Receptor-gamma (PPARg) (AID 2283007; active means hit-call score of the fitted dose curve at least 0.9, where 1 is the maximum)
# How it was run: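 Endpoint reflects upward reporter mRNA change versus DMSO controls. Setup: transiently transfected HepG2, GAL4-UAS reporters driven by chimeric NR-Gal4, 24 h incubation, RT-PCR with capillary electrophoresis read-out.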
# [18] = ATG_NFI_CIS: Attagene CIS-FACTORIAL HepG2 Assay for human Nuclear Factor I (NFI) (AID 2282989); conditions: HepG2 cis-regulatory reporter, NFI response element transcription; actives raise or lower the signal
# How it was run: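 Transfected HepG2 liver cells, exposed 24 h, supplied total RNA for oligo(dT) reverse transcription and reporter-specific PCR. Labelled, HpaI-cut fragments were sized by capillary electrophoresis; DMSO set the baseline for bidirectional fitting.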
# [19] = molecular target: Nuclear receptor subfamily 1 group I member 2 (Homo sapiens) (UniProt O75469); experiment: ATG_PXR_TRANS: Attagene TRANS-FACTORIAL HepG2 Assay for human Pregnane X Receptor (PXR) (AID 2283008; active means hit-call score of the fitted dose curve at least 0.9, where 1 is the maximum)
# How it was run: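 Read-out is fluorescence of labelled reporter cDNA fragments separated by capillary electrophoresis after RT-PCR and HpaI digestion. Source: HepG2 cells carrying PXR-GAL4/UAS reporter constructs, treated 24 h; activity fitted upward relative to DMSO.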
# [20] = molecular target: human Retinoic Acid Receptor gamma (RARg), RARG (gene 5916) (UniProt P13631); experiment: ATG_RARg_TRANS: Attagene TRANS-FACTORIAL HepG2 Assay for human Retinoic Acid Receptor gamma (RARg) (AID 2283009; active means hit-call score of the fitted dose curve at least 0.9, where 1 is the maximum)
# How it was run: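 HepG2 transiently transfected with GAL4-UAS reporter units and chimeric NR-Gal4 constructs; 24 h compound exposure. Reporter mRNA quantified by RT-PCR, FAM labeling, HpaI digestion and capillary electrophoresis; gain-of-signal versus DMSO.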
# Chain of Peroxisome proliferator-activated receptor gamma (Homo sapiens) (P37231 whole entry, looked up, the tested form may be a part): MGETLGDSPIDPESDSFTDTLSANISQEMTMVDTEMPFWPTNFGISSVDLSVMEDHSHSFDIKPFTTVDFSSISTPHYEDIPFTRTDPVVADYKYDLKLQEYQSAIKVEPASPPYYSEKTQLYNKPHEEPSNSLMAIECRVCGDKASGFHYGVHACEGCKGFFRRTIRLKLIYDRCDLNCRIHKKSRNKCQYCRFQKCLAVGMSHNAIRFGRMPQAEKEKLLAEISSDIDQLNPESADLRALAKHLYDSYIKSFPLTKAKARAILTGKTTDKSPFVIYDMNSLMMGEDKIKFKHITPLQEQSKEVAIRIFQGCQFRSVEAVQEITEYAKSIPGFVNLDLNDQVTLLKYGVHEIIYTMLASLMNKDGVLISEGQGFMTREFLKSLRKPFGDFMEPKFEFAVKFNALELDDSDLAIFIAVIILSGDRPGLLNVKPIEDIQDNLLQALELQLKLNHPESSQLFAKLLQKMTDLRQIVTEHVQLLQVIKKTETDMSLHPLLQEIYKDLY
# Chain of human Retinoic Acid Receptor beta (RARb), RARB (gene 5915) (P10826 whole entry, looked up, the tested form may be a part): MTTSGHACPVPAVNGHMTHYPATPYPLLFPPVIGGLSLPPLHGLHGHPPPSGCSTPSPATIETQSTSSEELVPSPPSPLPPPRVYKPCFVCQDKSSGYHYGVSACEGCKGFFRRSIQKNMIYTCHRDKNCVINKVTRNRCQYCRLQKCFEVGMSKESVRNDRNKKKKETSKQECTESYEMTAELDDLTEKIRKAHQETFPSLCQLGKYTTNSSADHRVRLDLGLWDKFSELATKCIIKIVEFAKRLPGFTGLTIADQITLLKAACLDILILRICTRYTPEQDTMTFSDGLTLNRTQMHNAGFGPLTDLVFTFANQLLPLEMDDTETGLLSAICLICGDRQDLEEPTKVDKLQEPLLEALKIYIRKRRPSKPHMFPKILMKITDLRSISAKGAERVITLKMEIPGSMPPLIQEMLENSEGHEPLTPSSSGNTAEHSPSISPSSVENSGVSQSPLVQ
# Chain of human Peroxisome Proliferator-activated Receptor delta (PPARd), PPARD (gene 5467) (Q03181 whole entry, looked up, the tested form may be a part): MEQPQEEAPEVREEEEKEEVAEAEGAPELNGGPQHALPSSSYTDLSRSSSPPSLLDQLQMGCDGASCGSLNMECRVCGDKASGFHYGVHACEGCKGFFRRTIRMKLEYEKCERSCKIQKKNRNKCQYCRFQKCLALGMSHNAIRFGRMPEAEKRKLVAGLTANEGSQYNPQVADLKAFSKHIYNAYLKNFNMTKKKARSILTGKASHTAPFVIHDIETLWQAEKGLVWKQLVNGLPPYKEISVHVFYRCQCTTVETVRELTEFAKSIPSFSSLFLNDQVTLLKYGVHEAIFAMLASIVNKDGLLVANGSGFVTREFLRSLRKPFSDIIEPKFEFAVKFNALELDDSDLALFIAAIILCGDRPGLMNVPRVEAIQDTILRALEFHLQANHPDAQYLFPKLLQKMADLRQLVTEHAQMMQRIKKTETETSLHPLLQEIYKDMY
# Chain of Nuclear respiratory factor 1 (Homo sapiens) (Q16656 whole entry, looked up): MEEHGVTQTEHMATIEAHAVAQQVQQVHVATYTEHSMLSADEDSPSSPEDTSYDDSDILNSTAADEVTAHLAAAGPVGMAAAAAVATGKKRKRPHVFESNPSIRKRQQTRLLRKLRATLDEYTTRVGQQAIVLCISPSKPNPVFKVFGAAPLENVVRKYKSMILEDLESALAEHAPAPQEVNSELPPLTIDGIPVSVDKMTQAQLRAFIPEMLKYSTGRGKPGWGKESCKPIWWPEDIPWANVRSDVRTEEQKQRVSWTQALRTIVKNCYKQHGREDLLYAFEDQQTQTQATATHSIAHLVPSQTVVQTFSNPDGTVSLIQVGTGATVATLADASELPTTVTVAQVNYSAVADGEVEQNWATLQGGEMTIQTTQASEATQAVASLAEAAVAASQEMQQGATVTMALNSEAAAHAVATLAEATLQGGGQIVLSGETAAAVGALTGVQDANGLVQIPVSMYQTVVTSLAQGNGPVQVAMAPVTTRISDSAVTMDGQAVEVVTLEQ
# Chain of human Peroxisome Proliferator-activated Receptor alpha (PPARa), PPARA (gene 5465) (Q07869 whole entry, looked up, the tested form may be a part): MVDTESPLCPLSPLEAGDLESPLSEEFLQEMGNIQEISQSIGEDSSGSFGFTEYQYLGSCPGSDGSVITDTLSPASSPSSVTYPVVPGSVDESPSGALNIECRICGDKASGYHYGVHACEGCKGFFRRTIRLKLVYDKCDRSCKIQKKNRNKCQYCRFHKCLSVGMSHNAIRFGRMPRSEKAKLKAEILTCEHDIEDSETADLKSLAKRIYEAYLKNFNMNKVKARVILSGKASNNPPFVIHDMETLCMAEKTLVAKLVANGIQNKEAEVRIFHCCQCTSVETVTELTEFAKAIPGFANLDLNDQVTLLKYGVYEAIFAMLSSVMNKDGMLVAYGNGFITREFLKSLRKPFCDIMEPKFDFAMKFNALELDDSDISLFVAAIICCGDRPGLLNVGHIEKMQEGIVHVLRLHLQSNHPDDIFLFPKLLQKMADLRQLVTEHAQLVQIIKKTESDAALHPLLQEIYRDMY
# Chain of Myc proto-oncogene protein (Homo sapiens) (P01106 whole entry, looked up, the tested form may be a part): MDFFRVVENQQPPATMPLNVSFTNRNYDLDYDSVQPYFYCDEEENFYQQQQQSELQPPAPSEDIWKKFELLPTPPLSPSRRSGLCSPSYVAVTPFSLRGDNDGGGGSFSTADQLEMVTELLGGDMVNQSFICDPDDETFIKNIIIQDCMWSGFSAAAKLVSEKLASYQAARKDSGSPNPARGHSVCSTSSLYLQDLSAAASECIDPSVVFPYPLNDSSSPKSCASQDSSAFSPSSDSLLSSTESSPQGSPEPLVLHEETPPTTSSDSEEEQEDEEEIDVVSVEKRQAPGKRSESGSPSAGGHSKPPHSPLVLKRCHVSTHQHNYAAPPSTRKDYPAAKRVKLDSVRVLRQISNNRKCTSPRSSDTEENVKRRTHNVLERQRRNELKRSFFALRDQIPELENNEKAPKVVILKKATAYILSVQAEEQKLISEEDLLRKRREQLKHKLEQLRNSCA
# Chain of Retinoic acid receptor alpha (Homo sapiens) (P10276 whole entry, looked up, the tested form may be a part): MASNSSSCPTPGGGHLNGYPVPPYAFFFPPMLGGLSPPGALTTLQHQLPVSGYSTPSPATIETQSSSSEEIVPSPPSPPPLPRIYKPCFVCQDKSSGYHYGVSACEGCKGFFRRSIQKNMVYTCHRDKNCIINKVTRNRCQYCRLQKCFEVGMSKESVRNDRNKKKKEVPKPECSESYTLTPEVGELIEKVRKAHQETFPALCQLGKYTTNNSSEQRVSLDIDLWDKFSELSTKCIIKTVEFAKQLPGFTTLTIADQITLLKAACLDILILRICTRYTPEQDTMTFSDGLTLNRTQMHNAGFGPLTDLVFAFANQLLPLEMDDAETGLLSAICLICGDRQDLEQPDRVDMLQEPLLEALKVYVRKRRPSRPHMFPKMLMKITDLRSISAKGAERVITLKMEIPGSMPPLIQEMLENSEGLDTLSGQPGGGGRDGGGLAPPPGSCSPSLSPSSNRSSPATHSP
# Chain of Nuclear receptor subfamily 1 group I member 2 (Homo sapiens) (O75469 whole entry, looked up, the tested form may be a part): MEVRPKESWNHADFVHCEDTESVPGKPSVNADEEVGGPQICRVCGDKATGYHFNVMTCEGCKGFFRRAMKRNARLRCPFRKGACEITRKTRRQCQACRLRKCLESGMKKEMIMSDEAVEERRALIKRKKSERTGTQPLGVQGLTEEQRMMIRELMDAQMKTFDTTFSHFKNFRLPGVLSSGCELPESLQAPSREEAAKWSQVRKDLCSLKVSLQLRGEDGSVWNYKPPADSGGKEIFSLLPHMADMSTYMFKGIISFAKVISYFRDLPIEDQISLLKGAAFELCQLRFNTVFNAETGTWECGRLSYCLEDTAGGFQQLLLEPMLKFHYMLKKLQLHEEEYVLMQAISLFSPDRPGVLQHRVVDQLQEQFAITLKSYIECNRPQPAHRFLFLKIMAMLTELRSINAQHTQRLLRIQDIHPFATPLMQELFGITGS
# Chain of Cellular tumor antigen p53 (Homo sapiens) (P04637 whole entry, looked up): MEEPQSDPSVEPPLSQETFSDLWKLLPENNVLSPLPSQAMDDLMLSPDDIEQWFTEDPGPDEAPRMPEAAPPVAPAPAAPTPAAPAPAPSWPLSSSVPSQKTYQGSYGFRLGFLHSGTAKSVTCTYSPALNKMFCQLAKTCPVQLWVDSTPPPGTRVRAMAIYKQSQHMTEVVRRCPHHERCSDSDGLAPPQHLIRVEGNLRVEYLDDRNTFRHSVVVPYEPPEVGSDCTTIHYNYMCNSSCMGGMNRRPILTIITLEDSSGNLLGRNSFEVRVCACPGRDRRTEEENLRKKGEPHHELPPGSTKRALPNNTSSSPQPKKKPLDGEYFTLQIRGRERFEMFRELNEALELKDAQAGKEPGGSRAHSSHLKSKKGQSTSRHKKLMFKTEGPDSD
# Chain of human Retinoic Acid Receptor gamma (RARg), RARG (gene 5916) (P13631 whole entry, looked up, the tested form may be a part): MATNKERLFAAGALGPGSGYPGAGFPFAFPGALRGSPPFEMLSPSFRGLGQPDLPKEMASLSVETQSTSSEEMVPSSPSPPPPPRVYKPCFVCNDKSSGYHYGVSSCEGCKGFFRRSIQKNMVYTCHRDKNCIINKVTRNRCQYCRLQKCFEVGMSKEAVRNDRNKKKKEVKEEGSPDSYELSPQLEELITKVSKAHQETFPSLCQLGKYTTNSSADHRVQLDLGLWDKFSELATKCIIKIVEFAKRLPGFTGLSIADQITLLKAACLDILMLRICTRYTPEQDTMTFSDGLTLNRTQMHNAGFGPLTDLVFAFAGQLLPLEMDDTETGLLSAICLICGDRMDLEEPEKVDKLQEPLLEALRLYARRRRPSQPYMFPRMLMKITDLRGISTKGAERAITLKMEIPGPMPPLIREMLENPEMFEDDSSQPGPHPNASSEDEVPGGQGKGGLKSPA
smiles,measurement,setting,value
CCCCCCCCC(F)(F)C(F)(F)C(F)(F)C(F)(F)C(F)(F)C(F)(F)F,outcome,[1],inactive
same,outcome,[2],inactive
same,outcome,[3],inactive
same,outcome,[4],inactive
same,AC50,[5],89.3 µM (active)
same,outcome,[6],inactive
same,outcome,[7],inactive
same,outcome,[8],inactive
same,outcome,[9],inactive
same,outcome,[10],inactive
same,outcome,[11],inactive
same,outcome,[12],inactive
same,outcome,[13],inactive
same,outcome,[14],inactive
same,outcome,[15],inactive
same,outcome,[16],inactive
same,outcome,[17],inactive
O=C(O)C(F)(F)C(F)(F)C(F)(F)C(F)(F)F,outcome,[1],inactive
same,outcome,[18],inactive
same,outcome,[2],inactive
same,outcome,[3],inactive
same,outcome,[4],inactive
same,outcome,[5],inactive
same,outcome,[6],inactive
same,outcome,[7],inactive
same,outcome,[8],inactive
same,outcome,[9],inactive
same,outcome,[10],inactive
same,outcome,[11],inactive
same,outcome,[16],inactive
same,outcome,[19],inactive
CCc1c(Br)c(Br)c(Br)c(Br)c1Br,outcome,[1],inactive
same,outcome,[18],inactive
same,outcome,[2],inactive
same,outcome,[3],inactive
same,outcome,[4],inactive
same,outcome,[5],inactive
same,outcome,[6],inactive
same,AC50,[7],4.73 µM (active)
same,AC50,[8],20 µM (active)
same,outcome,[9],inactive
same,AC50,[10],20 µM (active)
same,outcome,[12],inactive
same,outcome,[13],inactive
same,outcome,[14],inactive
same,outcome,[15],inactive
same,outcome,[16],inactive
same,AC50,[19],7.09 µM (active)
CC/C=C\CCOC(=O)c1ccccc1,outcome,[1],inactive
same,outcome,[18],inactive
same,outcome,[2],inactive
same,outcome,[3],inactive
same,outcome,[4],inactive
same,outcome,[5],inactive
same,outcome,[6],inactive
same,outcome,[11],inactive
same,outcome,[14],inactive
same,outcome,[15],inactive
same,outcome,[17],inactive
same,outcome,[19],inactive
Cc1cccc(N(C)C)c1,outcome,[1],inactive
same,outcome,[18],inactive
same,outcome,[2],inactive
same,outcome,[3],inactive
same,outcome,[4],inactive
same,outcome,[5],inactive
same,outcome,[6],inactive
same,outcome,[11],inactive
same,outcome,[17],inactive
same,outcome,[19],inactive
O=C(Cl)C(F)(F)C(F)(F)C(F)(F)C(F)(F)C(F)(F)C(F)(F)C(F)(F)C(F)(F)F,outcome,[1],inactive
same,outcome,[2],inactive
same,outcome,[3],inactive
same,AC50,[4],15.8 µM (active)
same,AC50,[5],47.1 µM (active)
same,AC50,[6],54.3 µM (active)
same,AC50,[7],53.4 µM (active)
same,outcome,[7],inactive
same,AC50,[8],30 µM (active) and 46 µM (active)
same,outcome,[8],inactive
same,outcome,[9],inactive
same,AC50,[10],42.9 µM (active) and 30 µM (active)
same,outcome,[10],inactive
same,AC50,[11],10.3 µM (active)
same,outcome,[12],inactive
same,outcome,[14],inactive
same,outcome,[15],inactive
same,AC50,[16],44.9 µM (active) and 53.1 µM (active) and 54.2 µM (active)
same,AC50,[17],25.2 µM (active)
same,AC50,[19],54.5 µM (active)
same,outcome,[20],inactive
CCCCOc1ccc(N)cc1,outcome,[1],inactive
same,outcome,[18],inactive
same,outcome,[2],inactive
same,outcome,[3],inactive
same,outcome,[4],inactive
same,outcome,[5],inactive
same,outcome,[6],inactive
same,outcome,[17],inactive
same,outcome,[19],inactive
CC(CCl)OP(=O)(OC(C)CCl)OC(C)CCl (stereo not drawn),outcome,[1],inactive
same,outcome,[18],inactive
same,outcome,[2],inactive
same,outcome,[3],inactive
same,outcome,[4],inactive
same,outcome,[5],inactive
same,outcome,[6],inactive
same,outcome,[7],inactive
same,outcome,[8],inactive
same,outcome,[9],inactive
same,outcome,[10],inactive
same,outcome,[16],inactive
same,outcome,[17],inactive
same,AC50,[19],0.801 µM (active)
same,outcome,[20],inactive
Nc1ccc([N+](=O)[O-])cc1O,outcome,[1],inactive
same,outcome,[18],inactive
same,outcome,[2],inactive
same,outcome,[3],inactive
same,AC50,[4],16.1 µM (active)
same,outcome,[5],inactive
same,outcome,[6],inactive
same,AC50,[7],20 µM (active)
same,outcome,[8],inactive
same,outcome,[9],inactive
same,outcome,[10],inactive
same,outcome,[12],inactive
same,outcome,[16],inactive
same,outcome,[17],inactive
same,outcome,[19],inactive
CCC(=O)OCCc1ccccc1,outcome,[1],inactive
same,outcome,[18],inactive
same,outcome,[2],inactive
same,outcome,[3],inactive
same,outcome,[4],inactive
same,outcome,[5],inactive
same,outcome,[6],inactive
same,outcome,[19],inactive
